Assay outcomes from PubChem.
NCOA2 inhibitor = human SRC2 (NCOA2) inhibition | Q15596 | HEK293 GAL4-SRC2 luciferase reporter, luminescence | inhibition, % at 9 µM | 0.17% of 370,000 active | AID 651957;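 active = inhibition above the mean inhibition of all tested compounds plus 3 SD, set per campaign, cut at about 52% in these data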;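 note: 0% = DMSO treated cells and 100% = cells given Gossypol at 36 µM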
SRC3 inh = inhibitors of human steroid receptor coactivator 3 (SRC3) | Q9Y6Q9 | HEK293 GAL4-SRC3 luciferase reporter, luminescence | inhibition, % at 3.6 µM | 0.17% of 360,000 active | AID 588352;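 active = inhibition above a per-campaign cutoff, the mean of all compounds plus 3 SD, cut at about 60% in these data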;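 note: 0% = DMSO-treated cells and 100% = gossypol-treated cells at 36 µM; higher means less SRC3-driven luciferase light from the GAL4 reporter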
LRH-1 inv ag = NR5A2 inverse agonism in reporter assay. O00482. HEK293T StAR-luciferase reporter, LRH-1 transfected, 24 h. inhibition, % at 3.6 µM. 0.13% of 360,000 active. AID 602396;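 active = inhibition above the mean inhibition of all tested compounds plus 3 SD, cut at about 73% in these data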;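 note: 0% = DMSO wells and 100% = reporter-only cells lacking LRH-1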
COUP-TFII inh = blocks human COUP-TFII nuclear receptor; HEK293T NGFI-A luciferase reporter, luminescence; inhibition, % at 8.6 µM; 0.7% of 370,000 active;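 active = inhibition above a per-plate cutoff, mean inhibition of test wells between control levels plus 3 SD, cut at about 38% in these data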;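 note: cells cotransfected with COUP-TFII expression vector driving the NGFI-A reporter; 0% = median of COUP-TF2 test wells and 100% = reporter-only cells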
NCOA1 inh = inhibitors of human steroid receptor coactivator 1 (SRC1); inhibition, % at 3.6 µM; 0.12% of 360,000 active; HEK293 GAL4-SRC1 luciferase reporter, luminescence;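 active = inhibition above the campaign mean plus 3 SD, with each screening campaign given its own cutoff, cut at about 60% in these data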;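 note: 0% = DMSO treated cells and 100% = gossypol at 36 µM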
Gal4-VP16 ctr = inhibits VP16 reporter, flagging COUP-TFII antagonist hits; shares compounds with COUP-TFII inh; HEK293 Gal4-VP16 luciferase reporter, luminescence; inhibition, % at 8.5 µM; 25% of 2,500 active; AID 687007; in the data active = inhibition above about 13%
COUP-TFII conf = COUP-TFII (NR2F2) inhibition, confirmation assay; shares compounds with COUP-TFII inh; inhibition, % at 8.5 µM; AID 687008; 45% of 2,500 active; HEK293 NGFI-A luciferase reporter, luminescence;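 active = mean inhibition over three repeats above a set limit taken from the earlier primary screen, cut at about 38% in these data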;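 note: 100% = cells given the luciferase reporter alone without the COUP-TF2 vector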
Active calls of the source: *; nt = no result given. Only some compounds are listed: those with a hit (about 0.84% of all), similar ones and a draw of the others.

SMILES	NCOA2 inhibitor	SRC3 inh	LRH-1 inv ag	COUP-TFII inh	NCOA1 inh	Gal4-VP16 ctr	COUP-TFII conf
COc1cccc(S(=O)(=O)N(C)C[C@@H]2OCc3cnnn3CCCC(=O)N([C@@H](C)CO)C[C@@H]2C)c1	-3	-5	0	7	-6	nt	nt
O=C(NC1CCCCC1)c1n[nH]c2c1CCCCC2	57*	31	23	50*	25	-19	37
COc1cc(C)ccc1OCC(=O)OCC(=O)c1[nH]c(C)c(C(C)=O)c1C	-21	-12	16	-5	-11	nt	nt
O=S(=O)(c1ccc(-c2csc(Nc3ccc(F)cc3)n2)cc1)N1CCCC1	24	-3	48	46*	11	-11	24
COc1cccc2c1C(=O)c1c(O)c3c(c(O)c1C2=O)C[C@](O)(C(C)=O)C[C@H]3O[C@@H]1C[C@@H](N)[C@@H](O)[C@@H](C)O1	47	-105	99*	55*	-165	36*	47*
Cc1nc(N)nc(N)c1/C=C/C(C)(C)c1ccc(Cl)cc1	22	49	45	47*	70*	28*	23
CCOc1ccc(-n2c(-c3ccccc3)c[n+]3c2CCC3)cc1	17	26	36	55*	9	-4	30
O=C(CCCN1C(=O)/C(=C/c2ccccc2Cl)SC1=S)NCCCN1CCOCC1	79*	15	18	63*	18	10	15
O=C1c2ccccc2S(=O)(=O)N1Cc1nc2ccccc2s1	52	19	9	42*	16	-6	29
Cc1ccc(S(=O)(=O)N(C)CCCC(=O)Nc2ccncc2)cc1	10	-8	13	42*	3	-1	19
C=C(C)CC1(NC(C)c2ccccc2)CCCCC1 (centres undefined)	-8	9	3	41*	-12	-11	-3
CN1c2ccccc2C(C)(C)[C@]12C=Cc1cc(O)ccc1O2	28	1	24	43*	-4	-7	3
COc1ccc(NC(=O)c2cc3c(s2)CCC(C)C3)cc1S(=O)(=O)N1CCOCC1 (centres undefined)	13	22	23	60*	25	-16	28
CC(C)(C)C(=O)Nc1ccc(-c2cc3cc(Cl)ccc3o2)cc1	45	44	18	53*	18	-154	-22
Cc1cccc(C)c1OCc1cc(C(=O)N(Cc2c(C)nn(C)c2C)C2CC2)no1	10	23	12	51*	19	0	32
CCN(CC)S(=O)(=O)c1cc(NC(=O)c2ccc3c(c2)NC(=O)C(C)S3)ccc1C (centres undefined)	36	17	18	61*	-7	9	47*
O=[N+]([O-])c1ccc(Nc2ccccc2)c2nonc12	-16	12	3	10	-1	nt	nt
CCCCNC(=O)N1CCN(Cc2ccc(F)cc2)CC1	-6	6	6	-17	9	nt	nt
C[C@@H]1COc2cccc(NCCO)c2S(=O)(=O)N1	-4	nt	nt	1	nt	nt	nt
O=C(Nc1cccc(C(F)(F)F)c1)c1cccc2c(-c3cccnc3)coc12	nt	-6	1	nt	4	nt	nt
Cc1c(-c2ccccc2)oc2c(C(=O)OCC(=O)Nc3ccc(F)cc3)cccc2c1=O	10	2	-6	9	6	nt	nt
O=C(N[C@H](Cc1ccccc1)C(=O)NCCCN1CCCC1=O)[C@H]1O[C@@H](n2ccc(=O)[nH]c2=O)[C@H](O)[C@@H]1O	16	nt	nt	-1	nt	nt	nt
O=C(N[C@H](C(=O)N1CCC[C@H]1C(=O)NC1CCCC1)c1ccccc1)C1CC1	-30	nt	nt	-12	nt	nt	nt
COc1cc2c(cc1OC)[C@@H](NC(=O)c1ccncc1)[C@H](C)[C@H]2c1ccccc1	-23	nt	nt	-14	nt	nt	nt
CC(C)Cc1ccc(C(C)C(=O)Nc2cccnc2)cc1 (centres undefined)	14	16	26	46*	10	3	41*
SMILES	NCOA2 inhibitor	SRC3 inh	LRH-1 inv ag	COUP-TFII inh	NCOA1 inh	Gal4-VP16 ctr	COUP-TFII conf
CCC(C)N(C(=O)c1ccc(CNC(=O)c2cccc(Br)c2)cc1)C(C)CC (centres undefined)	4	nt	nt	3	nt	nt	nt
Cc1cc(C)c(S(=O)(=O)Nc2cc(C)on2)c(C)c1	-17	-14	16	-22	9	nt	nt
c1cncc(Oc2ccc(NCCc3c[nH]c4ccccc34)cc2)c1	-10	nt	nt	16	nt	nt	nt
CCCCOCCCNC(=O)C[C@H]1C[C@@]2(C(=O)OC)C(=C[C@H](C(C)(C)C)O[C@@H]2C)N(Cc2ccc3c(c2)OCO3)C1=O	-25	nt	nt	7	nt	nt	nt
C/C(CC(C)(C)C1CCCCC1)=N\NC(N)=S	40	62*	70	59*	41	17*	64*
Fc1ccc(CN2CCN(c3ncc(Cc4ccccc4)cn3)CC2)c(Cl)c1	24	nt	nt	51*	nt	6	47*
CC(C)OC(=O)CSc1nc(N)c(C#N)c(-c2cccs2)c1C#N	10	24	31	45*	12	5	25
CCOC(=O)c1c(C)n(-c2ccc(C)cc2)c2c(C(C(C)=O)C(=O)O)c(Br)c(O)c(O)c12 (centres undefined)	-7	14	-3	18	-15	nt	nt
O=C(N[C@H](Cc1ccccc1)C(=O)NCc1ccc2c(c1)OCO2)[C@H]1O[C@@H](n2ccc(=O)[nH]c2=O)[C@H](O)[C@@H]1O	3	nt	nt	-13	nt	nt	nt
O=C(CCN1C(=O)S/C(=C\c2ccccc2)C1=O)N1CCCCC1	-8	-7	-26	-9	-34	nt	nt
COc1ccc(C(=O)CC2(O)C(=O)N(CN3CCOCC3)c3ccc(Br)cc32)cc1 (centres undefined)	-21	nt	nt	8	nt	nt	nt
COc1ccc(NC(=O)c2ccc(CN3CCc4ccccc4C3)cc2)cc1OC	-34	-3	4	-3	2	nt	nt
N#CCc1ccc(NC(=O)c2ccc(CN3CCc4ccccc4C3)cc2)cc1	5	7	21	56*	9	0	56*
CCOC(=O)N1CCN(C(=O)C(NC(=O)c2ccc(C(C)(C)C)cc2)C(C)C)CC1 (centres undefined)	26	1	10	40*	-7	-4	0
c1ccc(-c2cn(-c3ccccc3)c3[n+]2CCCS3)cc1	6	16	2	4	-11	nt	nt
O=S(=O)(c1ccc2nc(COc3ccc(Cl)cc3Cl)[nH]c2c1)N1CCOCC1	-16	19	0	11	0	nt	nt
COCCCN=C1NN=C(c2cc(C)n(Cc3ccco3)c2C)CS1	-62	-87	-110	-34	-133	nt	nt
CCC(c1nc2ccccc2[nH]1)n1c(-c2ccc3cc[nH]c3c2)nc2ccccc21 (centres undefined)	-41	nt	nt	-13	nt	nt	nt
COc1cccc(CN(C)C(=O)c2cc(COc3ccc4ncccc4c3)on2)c1	6	28	35	73*	7	-2	56*
O=C1CC(c2ccc3c(c2)OCCO3)Oc2ccc([N+](=O)[O-])cc21 (centres undefined)	-1	53	43	42*	57	20*	67*
Cc1ccc(NC(=O)c2cc(-n3cnnc3)ccc2Cl)cc1	-24	-4	7	10	-13	nt	nt
